# Reference: the supplement of paper PMC4022240
# ± gives the standard deviation.
# T1: HaloTag-ATRX ADD domain (163-292)
# T1 chain: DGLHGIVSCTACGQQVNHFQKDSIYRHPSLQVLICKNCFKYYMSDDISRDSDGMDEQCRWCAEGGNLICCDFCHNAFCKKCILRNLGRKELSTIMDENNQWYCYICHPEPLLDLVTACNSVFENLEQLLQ
# Tests used:
# Assay in all cases: peptide microarray binding signal (635 nm), min-max normalized on array (fraction of array maximum); higher = stronger binding
# Conditions in all cases: peptide region: H3 1-13
# [1] = target: T1, HaloTag-ATRX ADD domain (163-292)
# Method: (§1)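 Histone 13-mer peptides were synthesized as cellulose conjugates with a C-terminal 20-atom PEG linker and printed in triplicate on nitrocellulose. The sequence given is the unmodified backbone; PTMs (Kme1/2/3, Kac, Sph/Tph, Rme/Rme2a/Rme2s, Rcit) are listed in the label and the 'peptide modifications' condition. Slides were probed at 4 °C for 1 h with biotin-labelled (HQ)5-HaloTag reader fusions (ATRX-ADD, ING2-PHD) then streptavidin-Alexa647, or with rabbit histone antibodies then anti-rabbit Alexa647. The mean 635 nm signal of the triplicate spots was scaled 0-1 between the lowest and highest values on each array.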
# [2] = target: HaloTag-ING2 PHD (mouse Ing2 200-280)
# Method: as §1
# [3] = target: anti-H3K4me3 antibody ab8580
# Method: as §1
# [4] = target: anti-H3K9me3 antibody ab8898
# Method: as §1
# [5] = peptide modifications: H3K4ac H3K9ac, binder concentration: 1:2,000 dilution
# [6] = peptide modifications: H3K4ac H3K9ac, binder concentration: 1:10,000 dilution
# [7] = peptide modifications: H3K4me2, binder concentration: 1:2,000 dilution
# [8] = peptide modifications: H3K4me2, binder concentration: 1:10,000 dilution
# [9] = peptide modifications: H3K4ac H3K9me2, binder concentration: 1:2,000 dilution
# [10] = peptide modifications: H3K4ac H3K9me2, binder concentration: 1:10,000 dilution
# [11] = peptide modifications: H3K4ac H3T6ph, binder concentration: 1:2,000 dilution
# [12] = peptide modifications: H3K4ac H3T6ph, binder concentration: 1:10,000 dilution
# [13] = peptide modifications: H3K4ac H3K9me1, binder concentration: 1:2,000 dilution
# [14] = peptide modifications: H3K4ac H3K9me1, binder concentration: 1:10,000 dilution
# [15] = binder concentration: 1:2,000 dilution
# [16] = binder concentration: 1:10,000 dilution
# [17] = peptide modifications: H3K4me1 H3K9me1, binder concentration: 1:2,000 dilution
# [18] = peptide modifications: H3K4me1 H3K9me1, binder concentration: 1:10,000 dilution
# [19] = peptide modifications: H3K4ac, binder concentration: 1:2,000 dilution
# [20] = peptide modifications: H3K4ac, binder concentration: 1:10,000 dilution
# [21] = peptide modifications: H3K4me1 H3T6ph, binder concentration: 1:2,000 dilution
# [22] = peptide modifications: H3K4me1 H3T6ph, binder concentration: 1:10,000 dilution
# [23] = peptide modifications: H3K4ac H3K9me3, binder concentration: 1:2,000 dilution
# [24] = peptide modifications: H3K4ac H3K9me3, binder concentration: 1:10,000 dilution
binder,measurement,setting,value
ARTKQTARKSTGG [H3 1-13 A R T Kac Q T A R Kac S T G G],peptide microarray binding signal,"[1]; peptide modifications: H3K4ac H3K9ac, binder concentration: 50 nM",0.0941 ± 0.064
same,peptide microarray binding signal,"[1]; peptide modifications: H3K4ac H3K9ac, binder concentration: 500 nM",0.0794 ± 0.02
same,peptide microarray binding signal,"[2]; peptide modifications: H3K4ac H3K9ac, binder concentration: 10 nM",0.0863 ± 0.014
same,peptide microarray binding signal,"[2]; peptide modifications: H3K4ac H3K9ac, binder concentration: 100 nM",0.099 ± 0.0066
same,peptide microarray binding signal,[3]; [5],0.047 ± 0.0095
same,peptide microarray binding signal,[3]; [6],0.139 ± 0.057
same,peptide microarray binding signal,[4]; [5],0.102 ± 0.0083
same,peptide microarray binding signal,[4]; [6],0.123 ± 0.018
ARTKQTARKSTGG [H3 1-13 A R T Kme2 Q T A R K S T G G],peptide microarray binding signal,"[1]; peptide modifications: H3K4me2, binder concentration: 50 nM",0.00564 ± 0.00013
same,peptide microarray binding signal,"[1]; peptide modifications: H3K4me2, binder concentration: 500 nM",0.0118 ± 0.00057
same,peptide microarray binding signal,"[2]; peptide modifications: H3K4me2, binder concentration: 10 nM",0.0623 ± 0.0073
same,peptide microarray binding signal,"[2]; peptide modifications: H3K4me2, binder concentration: 100 nM",0.0581 ± 0.0074
same,peptide microarray binding signal,[3]; [7],0.03 ± 0.01
same,peptide microarray binding signal,[3]; [8],0.0164 ± 0.0011
same,peptide microarray binding signal,[4]; [7],0.00156 ± 0.00023
same,peptide microarray binding signal,[4]; [8],0.00115 ± 2e-05
ARTKQTARKSTGG [H3 1-13 A R T Kac Q T A R Kme2 S T G G],peptide microarray binding signal,"[1]; peptide modifications: H3K4ac H3K9me2, binder concentration: 50 nM",0.00875 ± 0.0011
same,peptide microarray binding signal,"[1]; peptide modifications: H3K4ac H3K9me2, binder concentration: 500 nM",0.0157 ± 0.0031
same,peptide microarray binding signal,"[2]; peptide modifications: H3K4ac H3K9me2, binder concentration: 10 nM",0.0771 ± 0.0077
same,peptide microarray binding signal,"[2]; peptide modifications: H3K4ac H3K9me2, binder concentration: 100 nM",0.0944 ± 0.0071
same,peptide microarray binding signal,[3]; [9],0.00689 ± 0.0014
same,peptide microarray binding signal,[3]; [10],0.00702 ± 0.001
same,peptide microarray binding signal,[4]; [9],0.00331 ± 0.0003
same,peptide microarray binding signal,[4]; [10],0.00455 ± 0.00089
ARTKQTARKSTGG [H3 1-13 A R T Kac Q Tph A R K S T G G],peptide microarray binding signal,"[1]; peptide modifications: H3K4ac H3T6ph, binder concentration: 50 nM",0.00693 ± 0.00026
same,peptide microarray binding signal,"[1]; peptide modifications: H3K4ac H3T6ph, binder concentration: 500 nM",0.0116 ± 0.0014
same,peptide microarray binding signal,"[2]; peptide modifications: H3K4ac H3T6ph, binder concentration: 10 nM",0.0574 ± 0.0059
same,peptide microarray binding signal,"[2]; peptide modifications: H3K4ac H3T6ph, binder concentration: 100 nM",0.0396 ± 0.0055
same,peptide microarray binding signal,[3]; [11],0.00242 ± 0.00029
same,peptide microarray binding signal,[3]; [12],0.00417 ± 0.00026
same,peptide microarray binding signal,[4]; [11],0.0013 ± 0.00014
same,peptide microarray binding signal,[4]; [12],0.000923 ± 9.6e-06
ARTKQTARKSTGG [H3 1-13 A R T Kac Q T A R Kme S T G G],peptide microarray binding signal,"[1]; peptide modifications: H3K4ac H3K9me1, binder concentration: 50 nM",0.00809 ± 0.00079
same,peptide microarray binding signal,"[1]; peptide modifications: H3K4ac H3K9me1, binder concentration: 500 nM",0.0149 ± 0.0037
same,peptide microarray binding signal,"[2]; peptide modifications: H3K4ac H3K9me1, binder concentration: 10 nM",0.0703 ± 0.011
same,peptide microarray binding signal,"[2]; peptide modifications: H3K4ac H3K9me1, binder concentration: 100 nM",0.1 ± 0.035
same,peptide microarray binding signal,[3]; [13],0.00664 ± 0.0014
same,peptide microarray binding signal,[3]; [14],0.0205 ± 0.012
same,peptide microarray binding signal,[4]; [13],0.00574 ± 0.00077
same,peptide microarray binding signal,[4]; [14],0.00565 ± 0.00024
ARTKQTARKSTGG [H3 1-13 A R T K Q T A R K S T G G],peptide microarray binding signal,[1]; binder concentration: 50 nM,0.0155 ± 0.00087
same,peptide microarray binding signal,[1]; binder concentration: 500 nM,0.0263 ± 0.0017
same,peptide microarray binding signal,[2]; binder concentration: 10 nM,0.0231 ± 0.0017
same,peptide microarray binding signal,[2]; binder concentration: 100 nM,0.00957 ± 0.0015
same,peptide microarray binding signal,[3]; [15],0.00185 ± 0.00055
same,peptide microarray binding signal,[3]; [16],0.00126 ± 6.5e-05
same,peptide microarray binding signal,[4]; [15],0.00196 ± 0.00012
same,peptide microarray binding signal,[4]; [16],0.000807 ± 1.5e-05
ARTKQTARKSTGG [H3 1-13 A R T Kme Q T A R Kme S T G G],peptide microarray binding signal,"[1]; peptide modifications: H3K4me1 H3K9me1, binder concentration: 50 nM",0.00743 ± 0.00015
same,peptide microarray binding signal,"[1]; peptide modifications: H3K4me1 H3K9me1, binder concentration: 500 nM",0.0134 ± 0.00046
same,peptide microarray binding signal,"[2]; peptide modifications: H3K4me1 H3K9me1, binder concentration: 10 nM",0.105 ± 0.023
same,peptide microarray binding signal,"[2]; peptide modifications: H3K4me1 H3K9me1, binder concentration: 100 nM",0.145 ± 0.024
same,peptide microarray binding signal,[3]; [17],0.0452 ± 0.0073
same,peptide microarray binding signal,[3]; [18],0.0277 ± 0.0056
same,peptide microarray binding signal,[4]; [17],0.00387 ± 0.00011
same,peptide microarray binding signal,[4]; [18],0.00248 ± 0.00012
ARTKQTARKSTGG [H3 1-13 A R T Kac Q T A R K S T G G],peptide microarray binding signal,"[1]; peptide modifications: H3K4ac, binder concentration: 50 nM",0.0102 ± 0.00024
same,peptide microarray binding signal,"[1]; peptide modifications: H3K4ac, binder concentration: 500 nM",0.0281 ± 0.0023
same,peptide microarray binding signal,"[2]; peptide modifications: H3K4ac, binder concentration: 10 nM",0.214 ± 0.045
same,peptide microarray binding signal,"[2]; peptide modifications: H3K4ac, binder concentration: 100 nM",0.0856 ± 0.085
same,peptide microarray binding signal,[3]; [19],0.00445 ± 0.0025
same,peptide microarray binding signal,[3]; [20],0.00188 ± 0.00011
same,peptide microarray binding signal,[4]; [19],0.00439 ± 0.00098
same,peptide microarray binding signal,[4]; [20],0.0019 ± 0.00014
ARTKQTARKSTGG [H3 1-13 A R T Kme Q Tph A R K S T G G],peptide microarray binding signal,"[1]; peptide modifications: H3K4me1 H3T6ph, binder concentration: 50 nM",0.00661 ± 0.00014
same,peptide microarray binding signal,"[1]; peptide modifications: H3K4me1 H3T6ph, binder concentration: 500 nM",0.0257 ± 0.00052
same,peptide microarray binding signal,"[2]; peptide modifications: H3K4me1 H3T6ph, binder concentration: 10 nM",0.087 ± 0.04
same,peptide microarray binding signal,"[2]; peptide modifications: H3K4me1 H3T6ph, binder concentration: 100 nM",0.211 ± 0.02
same,peptide microarray binding signal,[3]; [21],0.00296 ± 0.00042
same,peptide microarray binding signal,[3]; [22],0.00194 ± 0.00011
same,peptide microarray binding signal,[4]; [21],0.00414 ± 0.00036
same,peptide microarray binding signal,[4]; [22],0.00259 ± 0.00028
ARTKQTARKSTGG [H3 1-13 A R T Kac Q T A R Kme3 S T G G],peptide microarray binding signal,"[1]; peptide modifications: H3K4ac H3K9me3, binder concentration: 50 nM",0.0136 ± 0.004
same,peptide microarray binding signal,"[1]; peptide modifications: H3K4ac H3K9me3, binder concentration: 500 nM",0.0491 ± 0.024
same,peptide microarray binding signal,"[2]; peptide modifications: H3K4ac H3K9me3, binder concentration: 10 nM",0.0828 ± 0.015
same,peptide microarray binding signal,"[2]; peptide modifications: H3K4ac H3K9me3, binder concentration: 100 nM",0.0894 ± 0.0073
same,peptide microarray binding signal,[3]; [23],0.0339 ± 0.018
same,peptide microarray binding signal,[3]; [24],0.0225 ± 0.0063
same,peptide microarray binding signal,[4]; [23],0.0825 ± 0.052
same,peptide microarray binding signal,[4]; [24],0.0423 ± 0.027
